According to the supplement of paper PMC4894684:
Structures can show the parent of a compound that is named as a salt. ± gives the standard deviation of the averaged measurements.

Each compound was assayed on Toxoplasma gondii RH (in HFF) (assay: parasite growth relative to the screen mean (all compounds = 100%); higher = less inhibition of parasite growth). Conditions: 5 µM; 72 h; oxygen 21 %.
Summary of the method: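 Values give growth relative to the screen mean. The screen mean (all compounds) is set at 100%, and two screens were averaged. Compounds at 5 µM final were placed on confluent human foreskin fibroblasts, which were infected within 2 h with RH β-Gal–GFP Toxoplasma (MOI 1:5) and kept 72 h at 21% O2 before a CPRG β-Gal readout against in-plate standard curves.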

Row | Compound | parasite growth
1 | CC(=O)O[C@@H]1C[C@H]2C(C)(C)C(=O)C=C[C@]2(C)[C@H]2CC[C@@]3(C)[C@H](c4ccoc4)OC(=O)[C@H]4O[C@]43[C@@]21C [Gedunin] | 62.3 ± 9.6%
2 | Nc1nc2ccc(Cl)cc2c2nc(-c3ccco3)nn12 | 131 ± 14%
3 | CCN(Cc1ccncc1)C(=O)C(CO)c1ccccc1 (centres undefined) [Tropicamide] | 111 ± 11%
4 | Cn1nnc2c(C(N)=O)ncn2c1=O [Temozolomide] | 89.4 ± 4.9%
5 | Nc1nc2c(ccc3ccccc32)s1 | 158 ± 11%
6 | Cc1noc(NS(=O)(=O)c2cccc3c(N(C)C)cccc23)c1C | 59.8 ± 11%
7 | Cc1sc(N)c(C(=O)c2cccc(C(F)(F)F)c2)c1C | 141 ± 7.3%
8 | O=C(O)c1cc(=O)c2ccccc2[nH]1 [Kynurenic acid] | 123 ± 18%
9 | O=C(O)c1cc(=O)c2c(Cl)cc(Cl)cc2[nH]1 [5,7-Dichlorokynurenic acid] | 136 ± 26%
10 | O=C(COc1cccc2c(=O)[nH]ccc12)c1ccccc1 | 92.69 ± 0.78%
11 | Oc1ccc(-c2nc(-c3ccc(F)cc3)c(-c3ccncc3)[nH]2)cc1 | < 0%
12 | CNCC[C@@H](Oc1ccccc1C)c1ccccc1 [Tomoxetine hydrochloride] | 85.9 ± 8.6%
13 | CNC(=O)c1cc2c(cn1)[nH]c1ccccc12 | 124 ± 19%
14 | O=C(c1ccc(F)cc1)C1CCN(CCn2c(=S)[nH]c3ccccc3c2=O)CC1 [Altanserin hydrochloride] | 135 ± 6.3%
15 | O=c1nc2ccccc2c2n1CC(CN1CCN(c3ccccc3)CC1)N2 (centres undefined) | 120 ± 2.4%
16 | CN1CCC(=C2c3ccccc3CC(=O)c3sccc32)CC1 [Ketotifen fumarate] | 54.3 ± 14%
17 | Cc1ccccc1N1CCN(S(=O)(=O)C[C@]23CC[C@H](C[C@@H]2NC(=O)[C@@H](N)CCS(C)(=O)=O)C3(C)C)CC1 [L-368,899 hydrochloride] | 161 ± 16%
18 | COC(=O)C1=C(C)NC(C)=C(C(=O)OC(C)C)C1c1cccc2nonc12 (centres undefined) [Isradipine] | 43.3 ± 5.6%
19 | O=[N+]([O-])c1cc(Cl)ccc1S(=O)(=O)N1CCN(Cc2ccccc2)CC1 | 130 ± 24%
20 | CNS(=O)(=O)Cc1ccc2[nH]cc(CCN(C)C)c2c1 [Sumatriptan succinate] | 76.2 ± 11%
21 | Nc1nc(Cl)nc2c1ncn2[C@@H]1O[C@H](CO)[C@@H](O)[C@@H]1F [Clofarabine] | 67.9 ± 2.8%
22 | Fc1ccc([C@@H]2CCNC[C@H]2COc2ccc3c(c2)OCO3)cc1 [Paroxetine maleate] | 39.5 ± 4%
23 | CC(NC(=O)c1ccccc1/N=C/c1c(O)ccc2ccccc12)c1ccccc1 (centres undefined) [Sirtinol] | 97.5 ± 34%
24 | CN1CCN(C2=Nc3cc(Cl)ccc3Nc3ccccc32)CC1 [Clozapine] | 178 ± 40%
